Records with an inconclusive call do not appear. Where a call stands in place of a potency, no number is given. Active and inactive are the calls of the source. Calls come from the whole dose curve; as a rule, active = well fitted curve in the direction sought with a large enough effect; inconclusive = small, poorly fitted or top-dose-only effect, or another doubt; inactive = no such curve, though single readings can be large; an effect the other way counts as inactive or inconclusive.
Legend:
[1] = biological target: Glutaminase kidney isoform, mitochondrial (Homo sapiens) (UniProt O94925); assay: qHTS for Inhibitors of Glutaminase (GLS): LOPAC Validation (AID 624146); details: glutaminase enzyme activity inhibition; series mostly up to 46.1 µM; note: nearly all actives have a fitted effect of over 60% in size; note: potency is the fitted concentration of half-maximal effect
Chain of Glutaminase kidney isoform, mitochondrial (Homo sapiens) (O94925 whole entry, looked up, canonical isoform): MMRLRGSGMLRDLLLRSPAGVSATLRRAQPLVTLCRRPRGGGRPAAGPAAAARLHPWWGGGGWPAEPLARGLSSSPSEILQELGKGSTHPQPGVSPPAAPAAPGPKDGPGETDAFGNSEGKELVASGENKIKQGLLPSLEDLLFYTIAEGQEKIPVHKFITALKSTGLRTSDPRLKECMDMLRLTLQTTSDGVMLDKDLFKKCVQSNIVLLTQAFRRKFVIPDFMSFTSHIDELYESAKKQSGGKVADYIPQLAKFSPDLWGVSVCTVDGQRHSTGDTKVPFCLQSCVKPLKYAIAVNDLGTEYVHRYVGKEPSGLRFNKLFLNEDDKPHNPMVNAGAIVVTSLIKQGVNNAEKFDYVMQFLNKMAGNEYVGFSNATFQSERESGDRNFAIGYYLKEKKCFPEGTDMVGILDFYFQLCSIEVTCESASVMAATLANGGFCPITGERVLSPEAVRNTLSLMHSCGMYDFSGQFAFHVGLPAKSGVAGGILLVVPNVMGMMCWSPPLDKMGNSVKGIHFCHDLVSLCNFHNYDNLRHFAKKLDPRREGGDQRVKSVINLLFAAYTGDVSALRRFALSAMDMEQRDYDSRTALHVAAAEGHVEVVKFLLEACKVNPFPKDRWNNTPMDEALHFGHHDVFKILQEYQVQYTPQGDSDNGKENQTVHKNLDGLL
Method in brief: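 hKGA in 45 mM KH2PO4 pH 8.2, 0.02% Tween-20 with pin-transferred compounds; 1 mM L-glutamine (stock) plus glutamate oxidase/HRP/Amplex Red coupling added. Fluorescence read initially and after 30 min at RT.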

[2] = qHTS of Trypanosoma Brucei Inhibitors: LOPAC Validation (AID 624147); details: purified enzyme assay, luminescence, 45 min; series mostly up to 57.5 µM
Method in brief: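 Screened from lowest to highest concentration, compounds were pinned into TbPYK/substrate mixtures, and ADP (130 uM final) was added. Plates sat at room temperature for 45 min prior to Kinase-Glo Plus detection by luminescence.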

[3] = biological target: Glucagon-like peptide 1 receptor (Homo sapiens) (UniProt P43220); assay: qHTS of GLP-1 Receptor Agonists: LOPAC Validation (AID 624148); details: GLP-1R agonist cell assay; series mostly up to 46.1 µM;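 note: luminescence from a luciferase reporter switched on by cAMP; higher luminescence signal means agonism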
Chain of Glucagon-like peptide 1 receptor (Homo sapiens) (P43220 whole entry, looked up): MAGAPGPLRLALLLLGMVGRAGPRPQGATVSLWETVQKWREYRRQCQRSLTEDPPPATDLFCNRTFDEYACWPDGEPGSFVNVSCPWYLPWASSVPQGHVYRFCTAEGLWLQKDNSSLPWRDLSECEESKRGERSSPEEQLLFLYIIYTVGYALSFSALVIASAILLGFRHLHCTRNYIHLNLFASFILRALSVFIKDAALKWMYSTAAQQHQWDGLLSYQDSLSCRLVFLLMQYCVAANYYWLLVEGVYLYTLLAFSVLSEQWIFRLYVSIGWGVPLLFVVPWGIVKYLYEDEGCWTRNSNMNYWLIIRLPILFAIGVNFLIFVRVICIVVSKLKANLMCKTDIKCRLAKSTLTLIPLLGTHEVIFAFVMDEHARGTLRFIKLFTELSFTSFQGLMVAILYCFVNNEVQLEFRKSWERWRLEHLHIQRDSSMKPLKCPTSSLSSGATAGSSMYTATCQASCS
Method in brief: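 Agonism scored as increased luciferase luminescence driven by cAMP in HEK293 clones carrying GLP-1R. Cells settled 12 hours, received compound for 4-6 hr at 37 deg C, 5% CO2, and were read after 12 min detection reagent at RT.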

[4] = HTS Assay for Allosteric Antagonists of the Human D2 Dopamine Receptor: Hit Validation in HTRF (AID 624455); details: Cells stably expressing D1 dopamine receptor, inhibition mode; series mostly up to 46.1 µM; note: potency is the fitted concentration of half-maximal effect;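 note: stable D1 dopamine receptor cell line scored for blocking the D1 response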
Method in brief: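 Signal from an HTRF read-out in D1-expressing stable cells gave hit activity as inhibition of the D1 response.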

[5] = qHTS of Nrf2 Activators: LOPAC Validation (AID 624149); details: Nrf2/ARE reporter cell assay; series mostly up to 46.1 µM
Method in brief: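 ARE reporter activation measured in AREc32 firefly luciferase cells after 24 hr compound exposure; Steady-Glo luminescence.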

SMILES | Potency [1] | Potency [2] | Potency [3] | Potency [4] | Potency [5]
Cc1ccccc1/C=C/C1=NCCN1 | inactive | inactive | inactive | inactive | –
Cn1cc(C(F)(F)F)nc1-c1ccc(OCC(O)CNCCOc2ccc(O)c(C(N)=O)c2)cc1 (stereo not given) | – | inactive | inactive | inactive | inactive
CSc1nc(N)c2ncn([C@@H]3O[C@H](COP(=O)(O)OP(=O)(O)O)C(O)[C@H]3O)c2n1 (stereo not given in full) | inactive | – | inactive | – | –
CC(C)NCC(O)COc1ccc(CC(N)=O)cc1 (stereo not given) | inactive | – | inactive | – | inactive
Nc1nc2[nH]c(=O)cnc2c(=O)[nH]1 | inactive | inactive | inactive | inactive | –
COC(=O)[C@H](NC(=O)c1cc(-c2ccccc2)nc2ccccc12)c1ccccc1 | inactive | inactive | – | inactive | inactive
c1ccc(C(NCc2cccnc2)(c2ccccc2)c2ccccc2)cc1 | – | – | inactive | inactive | inactive
Cc1nc2n(c(=O)c1CCN1CCC(c3noc4cc(F)ccc34)CC1)CCCC2O (stereo not given) | inactive | inactive | – | inactive | –
C[C@@H](NCCc1ccc(O)cc1)[C@@H](O)c1ccc(O)cc1 | – | inactive | – | inactive | inactive
CCCCCCCC/C=C\CCCCCCCC(=O)NCCc1ccc(O)c(O)c1 | – | inactive | inactive | 651 nM (active) | inactive
C[C@H](O)C(=O)C1=Nc2c(nc(N)[nH]c2=O)NC1 | – | inactive | inactive | inactive | –
C=CCNc1ncnc2ccc(Br)cc12 | inactive | inactive | inactive | inactive | –
COc1cc([C@@H]2c3cc4c(cc3[C@H](O)C3COC(=O)[C@@H]32)OCO4)cc(OC)c1OC (stereo not given in full) | – | – | inactive | inactive | inactive
CC(C)NC[C@H](O)COc1cccc2ccccc12 | inactive | – | inactive | inactive | inactive
OC1(c2ccc(Cl)cc2)CCN(Cc2c[nH]c3ccccc23)CC1 | inactive | – | inactive | inactive | inactive
[Li+] | inactive | inactive | inactive | inactive | –
O=S(=O)(c1cccc2c(Cl)cccc12)N1CCCNCC1 | inactive | – | inactive | inactive | inactive
CNCCc1cnc(CCC(c2ccccc2)c2ccccc2)[nH]1 | inactive | – | – | inactive | inactive
C[C@](Cc1ccc(O)c(O)c1)(NN)C(=O)O | 1.58 µM (active) | – | inactive | – | inactive
N[C@@H](Cc1ccc(F)cc1)C(=O)O | inactive | inactive | – | inactive | inactive
Cn1cc(C(=O)OCC2CCN(CCNS(C)(=O)=O)CC2)c2ccccc21 | inactive | inactive | – | inactive | inactive
CC[C@H](NC(=O)c1c(C)c(-c2ccccc2)nc2ccccc12)c1ccccc1 | inactive | inactive | – | inactive | inactive
CCCCCCC(=O)OC1CC(C)(C)NC(C)(C)C1 | inactive | inactive | – | inactive | inactive
O=C(O)/C=C/c1ccc(O)c(O)c1 | 2 µM (active) | – | inactive | inactive | inactive
N#Cc1cc([N+](=O)[O-])c2sc(C(N)=O)[n+]([O-])c2c1 | – | inactive | – | inactive | inactive
Nc1ncnc2c1c(-c1ccc(Oc3ccccc3)cc1)cn2C1CCCC1 | – | – | inactive | inactive | inactive
CN1CCc2cc(Cl)c(O)cc2[C@@H](c2ccccc2)C1 | – | inactive | inactive | – | inactive
